These results are taken from article PMC11062922 (Nature Chemical Biology, 2023).

Common to all, as to set-up: species or system human, MV4-11 + K-562 + COLO205 + SK-N-BE2 + OVCAR-8
One assay deals with ACVR1B. The settings on record: read-out: apparent Kd, compound concentrations: 100 nM and 1000 nM (sheet 'Samples'), n = 1.
The next assay deals with ACVR1. To be noted: read-out: apparent Kd, compound concentrations: 100 nM and 1000 nM (sheet 'Samples'), n = 1.
Another assay deals with ACVR2B. To be noted: read-out: apparent Kd; compound concentrations: 100 nM and 1000 nM (sheet 'Samples'), CATDS: 0.67080964654625497; n = 1.
Another assay has as its system BCR. To be noted: read-out: apparent Kd; compound concentrations: 100 nM and 1000 nM (sheet 'Samples'), CATDS: 8.1652957748264393E-2; n = 1.
The subject of another assay is BMPR1B. The settings on record: read-out: apparent Kd; compound concentrations: 100 nM and 1000 nM (sheet 'Samples'), CATDS: 7.3247906456106002E-2; n = 1.
The next assay deals with CDC7. To be noted: read-out: apparent Kd; compound concentrations: 100 nM and 1000 nM (sheet 'Samples'), CATDS: 4.9206883035311198E-2; n = 1.
For a further assay, the system named is CDK4. To be noted: read-out: apparent Kd; compound concentrations: 100 nM and 1000 nM (sheet 'Samples'), CATDS: 4.8870042780869302E-2; n = 1.
The subject of a further assay is EPHA1. The settings on record: read-out: apparent Kd; compound concentrations: 100 nM and 1000 nM (sheet 'Samples'), CATDS: 7.9880542471912896E-2; n = 1.
The next assay concerns GAK. The settings on record: read-out: apparent Kd, compound concentrations: 100 nM and 1000 nM (sheet 'Samples'), n = 1.
In another assay the test system is MAP2K1. The settings on record: read-out: apparent Kd; compound concentrations: 100 nM and 1000 nM (sheet 'Samples'), CATDS: 4.7289887756517802E-2; n = 1.
A further assay deals with NLK. The settings on record: read-out: apparent Kd, compound concentrations: 100 nM and 1000 nM (sheet 'Samples'), n = 1.
Another assay relates to RIPK2. To be noted: read-out: apparent Kd, compound concentrations: 100 nM and 1000 nM (sheet 'Samples'), n = 1.
The test system of the next assay is RIPK3. To be noted: read-out: apparent Kd, compound concentrations: 100 nM and 1000 nM (sheet 'Samples'), n = 1.
The subject of another assay is TGFBR2. To be noted: read-out: apparent Kd; compound concentrations: 100 nM and 1000 nM (sheet 'Samples'), CATDS: 0.233102504079717; n = 1.
The subject of the next assay is CIT. To be noted: read-out: apparent Kd; compound concentrations: 100 nM and 1000 nM (sheet 'Samples'), CATDS: 4.5392232292010899E-2; n = 1.
A further assay deals with CSNK1A1. To be noted: read-out: apparent Kd; compound concentrations: 100 nM and 1000 nM (sheet 'Samples'), CATDS: 0.114009601510889; n = 1.
In the next assay the test system is CSNK1D. To be noted: read-out: apparent Kd; compound concentrations: 100 nM and 1000 nM (sheet 'Samples'), CATDS: 0.391959397884028; n = 1.
The test system of another assay is CSNK1E. The settings on record: read-out: apparent Kd; compound concentrations: 100 nM and 1000 nM (sheet 'Samples'), CATDS: 0.26273499221924201; n = 1.
The test system of a further assay is DDR1. The settings on record: read-out: apparent Kd; compound concentrations: 100 nM and 1000 nM (sheet 'Samples'), CATDS: 4.8095496683990102E-2; n = 1.
Another assay has as its system DDR2. To be noted: read-out: apparent Kd; compound concentrations: 100 nM and 1000 nM (sheet 'Samples'), CATDS: 4.5410766330070199E-2; n = 1.
The subject of the next assay is JAK1. The settings on record: read-out: apparent Kd; compound concentrations: 100 nM and 1000 nM (sheet 'Samples'), CATDS: 2.6628241709745499E-2; n = 1.
The subject of another assay is MAPK10. The settings on record: read-out: apparent Kd; compound concentrations: 100 nM and 1000 nM (sheet 'Samples'), CATDS: 4.9321772364443003E-2; n = 1.
The subject of a further assay is MAPK11. The settings on record: read-out: apparent Kd; compound concentrations: 100 nM and 1000 nM (sheet 'Samples'), CATDS: 2.6556217045786298E-2; n = 1.
In the next assay the test system is MAPK14. To be noted: read-out: apparent Kd; compound concentrations: 100 nM and 1000 nM (sheet 'Samples'), CATDS: 9.6245202156368906E-2; n = 1.
For the next assay, the system named is MAPK8. The settings on record: read-out: apparent Kd; compound concentrations: 100 nM and 1000 nM (sheet 'Samples'), CATDS: 2.73704072863558E-2; n = 1.
In a further assay the test system is MAPK9. To be noted: read-out: apparent Kd; compound concentrations: 100 nM and 1000 nM (sheet 'Samples'), CATDS: 5.3906209351099597E-2; n = 1.
Another assay relates to MAPKAPK2. To be noted: read-out: apparent Kd; compound concentrations: 100 nM and 1000 nM (sheet 'Samples'), CATDS: 8.8407398731798204E-2; n = 1.
The test system of the next assay is MYLK3. To be noted: read-out: apparent Kd; compound concentrations: 100 nM and 1000 nM (sheet 'Samples'), CATDS: 2.9739343508474202E-2; n = 1.
The next assay deals with PKN3. The settings on record: read-out: apparent Kd; compound concentrations: 100 nM and 1000 nM (sheet 'Samples'), CATDS: 2.84976438170014E-2; n = 1.
The next assay relates to PRKD2. The settings on record: read-out: apparent Kd; compound concentrations: 100 nM and 1000 nM (sheet 'Samples'), CATDS: 2.85113335407263E-2; n = 1.
The test system of a further assay is PRKD3. The settings on record: read-out: apparent Kd; compound concentrations: 100 nM and 1000 nM (sheet 'Samples'), CATDS: 2.77377290368628E-2; n = 1.
For another assay, the system named is TGFBR1. To be noted: read-out: apparent Kd; compound concentrations: 100 nM and 1000 nM (sheet 'Samples'), CATDS: 3.9958881168014597E-2; n = 1.
For the next assay, the system named is TNIK. The settings on record: read-out: apparent Kd; compound concentrations: 100 nM and 1000 nM (sheet 'Samples'), CATDS: 2.6108076869188701E-2; n = 1.

Where two headings read alike, the source gives them in different places.

Take `Oc1cc(Nc2ccnc3cc(I)ccc23)ccc1F` [GW552771X]: the potency estimated from few doses in the assay with ACVR1B (CATDS: 5.5704311303099698E-2) was 1050 nM; in the assay on ACVR1 (CATDS: 5.3500871089908003E-2), 1220 nM; with ACVR2B, 4.54 nM; with BCR, 339 nM; with BMPR1B, 452 nM; in the assay on CDC7, 1710 nM. Besides, the potency estimated from few doses was 1760 nM in the assay with CDK4; 359 nM in the assay with EPHA1; 109 nM in the assay on GAK (CATDS: 0.131761231196901); 2050 nM with MAP2K1; 1260 nM with NLK (CATDS: 5.29869352744404E-2); 204 nM in the assay with RIPK2 (CATDS: 0.100310805321257). Further, the potency estimated from few doses is 838 nM in the assay with RIPK3 (CATDS: 5.9537511979901002E-2) and 32.2 nM with TGFBR2.
As to `Nc1nccc(-c2c(-c3ccc(F)cc3)ncn2C2CCC(O)CC2)n1` (stereo not drawn) [SB-223133], the potency estimated from few doses in the assay on ACVR1B (CATDS: 5.67589208103269E-2) is 74.5 nM; with ACVR1 (CATDS: 2.5761015840506201E-2) it was 1350 nM; with CIT, 140 nM; in the assay with CSNK1A1, 15 nM; with CSNK1D it was 1.72 nM; in the assay on CSNK1E it was 3.2 nM. The potency estimated from few doses in the assay with DDR1 is 118 nM; in the assay with DDR2, 140 nM; with GAK (CATDS: 2.6841490369303E-2), 1070 nM; in the assay on JAK1, 1120 nM; with MAPK10 it was 110 nM; in the assay with MAPK11 it was 1140 nM. Also, the potency estimated from few doses in the assay with MAPK14 was 21.4 nM; with MAPK8 it was 969 nM; in the assay with MAPK9, 85.6 nM; in the assay with MAPKAPK2 it was 25.8 nM; with MYLK3 it was 653 nM; in the assay on NLK (CATDS: 4.6610928560784803E-2) it was 129 nM. Also, the potency estimated from few doses is 794 nM with PKN3; 793 nM with PRKD2; 906 nM with PRKD3; 33.7 nM in the assay with RIPK2 (CATDS: 7.8449677339207394E-2); 2140 nM in the assay on RIPK3 (CATDS: 2.3985776131164802E-2); 210 nM in the assay with TGFBR1. Besides, in the assay with TNIK, the potency estimated from few doses is 1250 nM.
